# In PubChem BioAssay:
# Calls of active or inactive are those of the source.
# Legend:
# [1] = A549 cell viability effects, profiling panel, calcein-AM fluorescence, 48 h, basal (AID 1162); conditions: higher = more signal; further: test concentration not given here
# [2] = adipocyte viability effects, profiling panel, cell-based, 3T3-L1 adipocytes, calcein-AM fluorescence, 48 h, basal (AID 1163); conditions: 3T3-L1 adipocytes viability, higher = more signal; further: test concentration not given here
# [3] = HepG2 cell viability effects, profiling panel, calcein-AM fluorescence, 48 h, basal (AID 1164); conditions: higher = more signal; further: test concentration not given here
# [4] = MM1S cell viability effects, profiling panel, calcein-AM fluorescence, 48 h, basal (AID 1165); conditions: higher = more signal;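 further: viability of MM1S multiple myeloma cells under basal unstimulated conditions; test concentration not given here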
# [5] = basal RPMI8226 viability, no added stimulus, profiling panel, cell-based, calcein-AM fluorescence, 48 h, PK04 Diversity Set (AID 1166); conditions: RPMI8226 myeloma viability, higher = more signal;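 further: cells grown under basal conditions without added stimulus; test concentration not given here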
# [6] = basal HepG2 mitochondrial membrane potential changes, profiling panel, cell-based, JC-1 fluorescence, 24 h, 100 nL compound (AID 1167); conditions: higher = more signal; further: test concentration not given here
# [7] = basal 3T3-L1 adipocyte mitochondrial potential changes, profiling panel, cell-based, JC-1 fluorescence, 3T3-L1 adipocytes, 24 h, 100 nL compound (AID 1168); conditions: JC-1 mitochondrial fluorescence, higher = more signal, called active from +8 up or from −8 down; further: test concentration not given here
# [8] = basal RPMI8226 mitochondrial membrane potential changes, profiling panel, cell-based, JC-1 fluorescence, 24 h, 100 nL compound (AID 1169); conditions: RPMI8226 myeloma, JC-1 mitochondrial potential fluorescence, higher = more signal; further: test concentration not given here
# [9] = basal MM1S mitochondrial membrane potential changes, profiling panel, cell-based, JC-1 fluorescence, 24 h, 100 nL compound (AID 1170); conditions: higher = more signal; further: test concentration not given here
# [10] = A549 lung cancer cell viability effects, profiling panel, resazurin fluorescence, 24 h, PK04 Diversity Set (AID 1171); conditions: higher = more signal, called active from +8 up or from −8 down; further: test concentration not given here
# [11] = HepG2 liver cancer cell viability effects, profiling panel, resazurin fluorescence, 24 h, PK04 Diversity Set (AID 1172); conditions: higher = more signal; further: test concentration not given here
# [12] = basal S. cerevisiae growth modulation, no modifier, primary screen, OD600, strain BY4716, 24 h, basal condition (AID 1173); conditions: OD600, 24 h, higher = more signal, called active from +8 up or from −8 down
# [13] = MM1S myeloma cell viability, profiling panel, resazurin fluorescence, basal, 24 h, PK04 Diversity Set (AID 1174); conditions: higher = more signal, called active from +8 up or from −8 down;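 further: MM1S multiple myeloma cell line; test concentration not given here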
# [14] = target: Dihydroorotate dehydrogenase (quinone), mitochondrial (Plasmodium falciparum (isolate 3D7)) (UniProt Q08210); assay: PfDHODH enzyme inhibitors, primary screen, biochemical, C-terminal His tag, absorbance 600 nm (AID 1175); conditions: DCIP absorbance 600 nm, higher = more signal, called active from +8 up or from −8 down;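 further: recombinant parasite enzyme with a five histidine tag at its C terminus; test concentration not given here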
# Sequence of Dihydroorotate dehydrogenase (quinone), mitochondrial (Plasmodium falciparum (isolate 3D7)) (Q08210 whole entry, looked up): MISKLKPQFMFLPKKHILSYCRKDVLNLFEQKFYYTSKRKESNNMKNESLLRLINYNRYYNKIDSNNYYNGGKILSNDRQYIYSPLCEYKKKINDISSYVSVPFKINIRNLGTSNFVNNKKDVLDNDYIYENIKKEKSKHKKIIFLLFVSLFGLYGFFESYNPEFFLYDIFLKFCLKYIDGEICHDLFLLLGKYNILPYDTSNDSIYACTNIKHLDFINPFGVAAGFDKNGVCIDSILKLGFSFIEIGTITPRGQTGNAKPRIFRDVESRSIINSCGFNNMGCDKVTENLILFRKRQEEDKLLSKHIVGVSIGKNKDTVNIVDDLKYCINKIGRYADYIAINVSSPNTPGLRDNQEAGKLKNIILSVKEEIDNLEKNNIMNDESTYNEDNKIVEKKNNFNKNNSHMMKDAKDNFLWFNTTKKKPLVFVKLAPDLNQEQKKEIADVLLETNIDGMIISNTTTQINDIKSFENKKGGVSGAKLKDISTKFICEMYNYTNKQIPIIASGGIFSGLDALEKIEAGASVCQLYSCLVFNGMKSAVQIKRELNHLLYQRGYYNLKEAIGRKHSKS
# [15] = S. cerevisiae RM11-1a growth modifiers, primary screen, strain RM11-1a, OD600, basal, 24 h (AID 1177); conditions: OD600, 24 h, higher = more signal, called active from +8 up or from −8 down;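 further: cultures grown under basal conditions with no added stressor; test concentration not given here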
# [16] = E. coli acrAB mutant growth effects, primary screen, E. coli filamentation inducers, strain DRC39, OD650, 24 h (AID 1178); conditions: higher = more signal, called active from +8 up or from −8 down;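 further: growth measured as culture turbidity by optical density at 650 nm; test concentration not given here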
# [17] = E. coli acrAB mutant growth effects, primary screen, E. coli filamentation inducers, strain DRC39, OD650, 48 h (AID 1179);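 further: screen aims at cell division blockers that make cells filament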; conditions: E. coli DRC39 delta-acrAB growth, higher = more signal, called active from +8 up or from −8 down
# [18] = RPMI8226 myeloma cell viability, profiling panel, resazurin fluorescence, basal, 24 h, PK04 Diversity Set (AID 1180); conditions: higher = more signal;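 further: RPMI8826 multiple myeloma cell line at 5000 cells per well; test concentration not given here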
# [19] = target: E3 ubiquitin-protein ligase XIAP (Homo sapiens) (UniProt P98170); assay: XIAP binders, primary screen, biophysical, small-molecule microarray, fluorescence 635 nm (AID 1181); conditions: small-molecule microarray binding, higher = more signal;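 further: score merges 667 nm emission and signal to noise over triplicate slides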
# Sequence of E3 ubiquitin-protein ligase XIAP (Homo sapiens) (P98170 whole entry, looked up): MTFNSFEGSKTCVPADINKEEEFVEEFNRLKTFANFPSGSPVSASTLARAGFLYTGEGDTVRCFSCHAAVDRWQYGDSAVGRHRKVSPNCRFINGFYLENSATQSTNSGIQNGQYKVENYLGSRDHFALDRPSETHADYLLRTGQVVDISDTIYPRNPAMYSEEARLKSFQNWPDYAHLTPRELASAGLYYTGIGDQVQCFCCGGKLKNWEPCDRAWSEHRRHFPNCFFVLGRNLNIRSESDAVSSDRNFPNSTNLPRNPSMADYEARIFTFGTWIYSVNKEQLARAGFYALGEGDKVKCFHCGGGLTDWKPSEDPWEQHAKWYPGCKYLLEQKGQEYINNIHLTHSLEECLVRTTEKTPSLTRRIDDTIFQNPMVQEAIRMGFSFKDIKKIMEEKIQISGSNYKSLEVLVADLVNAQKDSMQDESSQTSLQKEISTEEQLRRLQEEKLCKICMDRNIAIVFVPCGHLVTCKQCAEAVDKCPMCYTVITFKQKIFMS
SMILES,z-score [1],z-score [2],z-score [3],z-score [4],z-score [5],z-score [6],z-score [7],z-score [8],z-score [9],z-score [10],z-score [11],z-score [12],z-score [13],composite z-score [14],z-score [15],z-score [16],z-score [17],z-score [18],composite z-score [19]
CCCCO[C@H]1C[C@H]2C(Br)=C[C@@]1(CO)C(=O)[C@]21CO1,0.491,0.53,-0.337,-0.997,-0.545,0.76,1.33 (inactive),-1.12,0.149,0.6 (inactive),1.24,-3.84 (inactive),1.07 (inactive),-0.343 (inactive),-1.86 (inactive),2.66 (inactive),1.48 (inactive),0.999,-0.02
CCCC/C=C/[C@H]([C@@H](O)Cc1ccccc1)N(CC#Cc1ccccc1)Cc1ccccc1Br,1.44,-0.0982,0.632,0.558,0.0649,0.427,0.519 (inactive),-0.462,-0.435,2.84 (inactive),1.65,-1.44 (inactive),0.579 (inactive),0.197 (inactive),0.994 (inactive),2.75 (inactive),1.19 (inactive),0.788,-0.039
C[C@H]1COC(=O)[C@H](Cc2ccccc2)NC(=O)[C@@H](C)COC(=O)[C@H](Cc2ccccc2)NC1=O,-0.429,1.27,0.0613,0.244,1.03,0.827,0.382 (inactive),-0.405,0.0881,0.512 (inactive),0.24,-1.23 (inactive),1.04 (inactive),0.063 (inactive),-1.43 (inactive),0.253 (inactive),-0.156 (inactive),1.28,-0.127
COCCOC(=O)N1C(=O)[C@@]2(c3cc(C#CC4(O)CCCCCC4)ccc31)[C@H](C(=O)N1CCCCCCC1)[C@H]1C(=O)O[C@H](c3ccccc3)[C@H](c3ccccc3)N1[C@@H]2c1ccc(O)cc1,-0.475,2.45,-0.0416,-0.747,-0.733,-0.355,1.16 (inactive),-0.861,-0.219,0.627 (inactive),0.1,-0.975 (inactive),1.57 (inactive),0.0505 (inactive),0.322 (inactive),0.286 (inactive),0.264 (inactive),0.868,0.154
CO[C@H]1COC(=O)[C@H](C)COC(=O)[C@H](Cc2ccccc2)NC(=O)CC=C[C@H]1C,0.219,-0.0092,0.284,-0.0516,1.14,0.744,0.854 (inactive),0.433,0.213,-0.36 (inactive),0.492,-1.3 (inactive),0.62 (inactive),-0.393 (inactive),-0.954 (inactive),0.192 (inactive),0.144 (inactive),0.254,-0.267
CCOC(=O)C[C@H]1[C@H](OC(=O)Cc2ccc3c(c2)OCO3)[C@@H](NC(=O)CC(C)C)c2cc(OCCCO)ccc2N1C(=O)c1ccccc1,2.34,-0.148,0.978,0.532,2.13,1.78,1.58 (inactive),-0.0658,0.751,1.16 (inactive),1.05,-1.05 (inactive),0.548 (inactive),0.679 (inactive),-0.606 (inactive),2.13 (inactive),1.65 (inactive),0.458,0.0015
C=CCc1cccc([C@@H]2[C@@H](C)CC[C@H]3C(=O)N4[C@H](c5cccc(CC=C)c5)[C@@H](C)CC[C@H]4C(=O)N23)c1,-0.814,1.29,-0.746,-3.58,-3.9,2.17,0.639 (inactive),-0.811,-1.28,3.27 (inactive),2.52,-1.2 (inactive),0.778 (inactive),-1.76 (inactive),1.1 (inactive),0.55 (inactive),-0.184 (inactive),-1.11,-0.187
CO[C@H]1COC(=O)[C@@H](C)COC(=O)[C@H](Cc2ccccc2)NC(=O)CC=C[C@H]1C,-0.0475,0.838,0.53,-0.0069,-0.602,0.756,0.906 (inactive),0.25,0.877,0.733 (inactive),0.495,-1.05 (inactive),1.06 (inactive),0.234 (inactive),-1.48 (inactive),0.586 (inactive),0.274 (inactive),0.794,-0.0293
CCN1C(C)=C(C(=O)OC)[C@@H](c2ccccc2)N2C(=O)[C@@]3(C(=O)OC)O[C@@]12[C@@H]1C(=O)CCC[C@@H]13,-0.195,0.955,-0.369,0.853,0.476,0.638,0.881 (inactive),0.538,0.29,0.282 (inactive),0.584,-0.99 (inactive),1.03 (inactive),-1.39 (inactive),0.989 (inactive),-0.275 (inactive),-0.0144 (inactive),0.835,0.111
CCOC(=O)[C@H]1C/C=C/C[C@H](C(=O)OCC)C(=O)O[C@H]2[C@@H](OC)O[C@H](CO)[C@@H](OC(=O)Nc3ccc(Br)cc3)[C@@H]2OC1=O,-4.47,-0.34,-5.12,-3.28,-4.16,-3.44,2.89 (inactive),-0.948,-1.83,-7.29 (inactive),-6.68,-1.68 (inactive),-9.26 (active),-1.48 (inactive),0.424 (inactive),1.65 (inactive),1.93 (inactive),-7.26,0.0223
CN1CCC(CCCO)=CC1C1CC1 (stereo unspecified),0.4,0.852,-0.879,-0.833,0.174,1.32,0.57 (inactive),0.201,0.389,-0.0682 (inactive),0.413,-0.821 (inactive),1.18 (inactive),-1.13 (inactive),-1.57 (inactive),0.887 (inactive),0.611 (inactive),0.63,0.77
CCOC(=O)C[C@H]1[C@H](OC(=O)c2ccccc2-c2ccccc2)[C@@H](NC(=O)C2CCCCC2)c2cc(OCCCO)ccc2N1C(=O)c1ccccc1,-0.675,1.22,-0.294,-0.402,-1.33,3.59,0.75 (inactive),-0.545,0.109,-0.0403 (inactive),-0.206,-0.686 (inactive),0.609 (inactive),0.684 (inactive),1.33 (inactive),2.32 (inactive),1.37 (inactive),0.737,-0.0351
CSCC[C@@H]1NC(=O)CC=C[C@@H](C)COC(=O)[C@H](CCSC)NC(=O)CC=C[C@@H](C)COC1=O,0.364,1.7,0.0574,0.0493,0.0542,0.79,0.647 (inactive),0.508,0.388,0.376 (inactive),0.413,-1.37 (inactive),0.94 (inactive),0.576 (inactive),-1.46 (inactive),-0.251 (inactive),-0.407 (inactive),0.613,-0.243
O=[N+]([O-])c1ccc(C[n+]2ccc3ccc(O)cc3c2)o1,1.21,0.233,-0.489,0.216,0.705,-1.43,-0.157 (inactive),-0.158,0.648,-1.02 (inactive),-0.104,-5.54 (inactive),0.342 (inactive),-2 (inactive),-0.234 (inactive),-0.55 (inactive),-0.688 (inactive),0.405,0.411
COCCOC(=O)N1C(=O)[C@@]2(c3cc(C#CCCO)ccc31)[C@H](C(=O)N1CCCCCCC1)[C@H]1C(=O)O[C@H](c3ccccc3)[C@H](c3ccccc3)N1[C@@H]2c1ccc(O)cc1,1.53,0.843,1.87,0.555,-0.479,0.538,2.37 (inactive),-1.04,0.0272,0.641 (inactive),0.801,-1.74 (inactive),1.14 (inactive),0.138 (inactive),-2.75 (inactive),0.561 (inactive),1.43 (inactive),0.613,0.144
COc1cccc([C@@H]2[C@@H](C)CC[C@H]3C(=O)N4[C@H](c5cccc(OC)c5)[C@@H](C)CC[C@H]4C(=O)N23)c1,2.04,0.512,0.761,0.656,1.34,1.51,0.891 (inactive),-0.395,1.13,1.51 (inactive),1.96,-2.76 (inactive),1.24 (inactive),-1.35 (inactive),-3.28 (inactive),0.697 (inactive),-1.17 (inactive),1.42,-0.0599
C[C@@H]1CC[C@H]2C(=O)N3[C@@H](CC[C@@H](C)[C@@H]3c3cccc(N4CCOCC4)c3)C(=O)N2[C@H]1c1cccc(N2CCOCC2)c1,0.197,1.3,-0.894,0.467,-0.267,1.03,0.543 (inactive),-0.685,0.713,1.05 (inactive),0.728,-0.0109 (inactive),1.04 (inactive),0.148 (inactive),1.35 (inactive),0.203 (inactive),0.202 (inactive),1.39,-0.165
CC(=O)NCCCC[C@@H]1NC(=O)[C@@H]2C[C@H](C(=O)NCCCCCNC(=O)CS)[C@H](c3ccc(O)cc3)N2C1=O,1.69,0.349,-0.0748,0.372,1.33,1.36,0.985 (inactive),-0.418,-0.559,1.46 (inactive),1.25,-0.774 (inactive),1.19 (inactive),-0.961 (inactive),-3.21 (inactive),2.5 (inactive),2.03 (inactive),0.833,-0.131
CO[C@H]1COC(=O)[C@H](CCSC)NC(=O)CC=C[C@@H](C)COC(=O)[C@@H](OCc2ccccc2)C=C[C@@H]1C,0.349,0.507,0.0042,0.199,-0.358,0.842,1.23 (inactive),0.365,1.34,0.613 (inactive),0.732,0.0539 (inactive),1.06 (inactive),0.292 (inactive),0.449 (inactive),0.607 (inactive),0.26 (inactive),0.658,-0.12
